# Compound activity deposited in PubChem BioAssay by National Center for Advancing Translational Sciences (NCATS).
# Rows were chosen to be rich in hits. Some 8.1% of all compounds tested hit in one or more screens of this group.
# ELG1 repair inh: ELG1-dependent DNA repair inhibition; HEK293T ELG1-luciferase reporter, luminescence, 16 h; DNA damage induced by 5-fluorouridine; Potency, µM (highest dose often 46.1 µM), for the others: at the top dose activity change, negative = inhibition, usual class: inhibitors; actives 2.3% (n = 330,000); AID 504467; further: on the % scale 0 is the no-effect control and ±100 the full control effect; nearly all actives have a fitted effect of over 55% in size
#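 Luminescence from the luciferase reporter, measured 30 min after ONE-Glo reagent at room temperature, was the read-out. Beforehand, 2,000 cells per well were exposed for 16 hr at 37 °C to 5-fluorouridine together with compound or vehicle.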
# KB-V1 cytotox: KB-V1 MDR subline cytotoxicity. Potency, µM (series often up to 46.1 µM), usual class: cytotoxic. KB-V1 MDR cells viability, CellTiter-Glo, 72 h. actives 3.4% (n = 400,000); further: on the % scale 0 is the no-effect control and ±100 the full control effect; nearly all actives have a fitted effect of over 60% in size
#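 Readout: CellTiter-Glo luminescence, 10 min after addition. Cells: KB-V1 MDR subline, 72 h at 37 degrees C with compound. Analysis: corrected, normalized data fitted to concentration-effect curves.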
# SW480 rerep: DNA re-replication induction in SW480 cells; SW480 DNA re-replication, Hoechst DNA content imaging, 48 h; Potency, µM (highest dose often 46.1 µM), inactives show at the highest dose re-replication activation, hits mostly activators; actives 1.8% (n = 340,000); further: % of control where 0% means no effect; nearly all actives have a fitted effect of over 55% in size
#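 250 cells/well; 23 nL cpd via pin tool; 48 hr, 37 C, 5% CO2; Hoechst 40 min; imager read of total nuclear intensity, ex 405/em 500-530 nm.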
# KB-3-1 cytotox: kills parental KB-3-1 adenocarcinoma cells; KB-3-1 viability, CellTiter-Glo ATP luminescence, 72 h; Potency, µM (series often up to 46.1 µM), actives largely listed as cytotoxic; actives 1.4% (n = 400,000); further: on the % scale 0 is the no-effect control and ±100 the full control effect; nearly all actives have a fitted effect of over 60% in size
#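 Cytotoxicity in the drug-sensitive parental line KB-3-1 was scored as loss of CellTiter-Glo luminescence following 72 h incubation with compound. Values come from curve fitting of normalized concentration-response data.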
# MCF10A rerep: inducers of DNA re-replication in MCF 10A breast cells; Potency, µM (doses to about 46.1 µM), inactives show at the top dose activity, positive = re-replication, usual class: activators; actives 2.9% (n = 350,000); MCF 10A DNA re-replication, Hoechst nuclear intensity, 48 h; further: % of control where 0% means no effect; nearly all actives have a fitted effect of over 50% in size
# ELG1 FLuc counter: luciferase inhibition in cell-free luciferin readout for ELG1 hits; cell-free firefly luciferase luminescence counter-screen, ViewLux; Potency, µM (highest dose often 46.1 µM), for inactives: at the highest dose activity change, negative = inhibition, hits mostly inhibitors; actives 3% (n = 350); shares compounds with ELG1 repair inh; further: on the % scale 0 is the no-effect control and ±100 the full control effect
# ELG1-Luc inh: inhibits ELG1-dependent DNA repair in HEK293T cells, confirmed. shares compounds with ELG1 repair inh. HEK293T ELG1-luciferase levels, luminescence; cells co-treated with 5-fluorouridine. Potency, µM (doses to about 46.1 µM), for inactives: at the highest dose activity change, negative = inhibition, actives largely listed as inhibitors. actives 68% (n = 670). AID 624248; further: on the % scale 0 is the no-effect control and ±100 the full control effect; nearly all actives have a fitted effect of over 55% in size
# ELG1-Luc MMS: inhibits ELG1-dependent repair under MMS stimulation in HEK293T cells | shares compounds with ELG1 repair inh | HEK293T luciferase-tagged ELG1 level, MMS stimulated | Potency, µM (top dose mostly 46.1 µM), for inactives: top-dose activity change, negative = inhibition, most hits filed as inhibitors | actives 53% (n = 670); further: on the % scale 0 is the no-effect control and ±100 the full control effect; nearly all actives have a fitted effect of over 60% in size
# ELG1 5FU viab: confirmation of ELG1 repair inhibitors: viability with 5FU | shares compounds with ELG1 repair inh | cell viability with 5-FU, ELG1-dependent repair | Potency, µM (titrated, usually from 46.1 µM), for inactives: top-dose activity change, negative = viability loss, actives largely listed as cytotoxic | 670 tested, under 10 active;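 further: ELG1-luc HEK293T cells cotreated with 5-fluorouridine at 10 µM final; viability measured 16 h after compound addition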
# ELG1 MMS viab: confirmation of ELG1 repair inhibitors: viability with MMS | shares compounds with ELG1 repair inh | Cell viability with MMS, ELG1-dependent DNA repair | Potency, µM (doses to about 46.1 µM), for the others: at the top dose activity change, negative = viability loss, actives largely listed as cytotoxic | actives 33% (n = 670) | AID 624251;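 further: ELG1-luc HEK293T cells co-treated with 10 µM MMS; viability read 16 h after compound addition; on the % scale 0 is the no-effect control and ±100 the full control effect; nearly all actives have a fitted effect of over 60% in size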
# ELG1 unstim viab: counter-screen for ELG1 repair inhibitors: unstimulated cell viability; shares compounds with ELG1 repair inh; cell viability counter-screen, unstimulated, luminescence; Potency, µM (top dose mostly 45.9 µM), for the others: at the highest dose activity change, negative = loss of viability, actives largely listed as cytotoxic; actives 8% (n = 900); AID 624252;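 further: compound exposure lasted 16 hours before reading; on the % scale 0 is the no-effect control and ±100 the full control effect; nearly all actives have a fitted effect of over 55% in size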
# FLuc enzyme: firefly luciferase inhibition counter-screen; shares compounds with ELG1 repair inh; purified firefly luciferase, luminescence counter-screen; Potency, µM (top dose mostly 57.5 µM), for the others: at the highest dose activity, negative = inhibition, most hits filed as inhibitors; actives 10% (n = 350); AID 624253; further: on the % scale 0 is the no-effect control and ±100 the full control effect
# * marks the source's active call; other numbers are inactive results; i = inactive; ? = inconclusive; . = no result shown. The call rests on the fitted dose curve; in most records, active means well fitted curve in the direction sought with a large enough effect; inconclusive means small, poorly fitted or top-dose-only effect, or another doubt; inactive means no such curve, though single readings can be large; an effect the other way counts as inactive or inconclusive. Potency means the concentration at half of the fitted maximal effect.
SMILES,ELG1 repair inh,KB-V1 cytotox,SW480 rerep,KB-3-1 cytotox,MCF10A rerep,ELG1 FLuc counter,ELG1-Luc inh,ELG1-Luc MMS,ELG1 5FU viab,ELG1 MMS viab,ELG1 unstim viab,FLuc enzyme
Cc1c(C(C)C)c(=O)n(-c2ccc(S(=O)(=O)NC3CCCCC3)cc2)n1C,2.06µM*,?,-14.5%,?,?,.,?,2.23µM*,-12.1%,2.5µM*,?,.
O=C(CN1CCN(Cc2ccccc2)CC1)Nc1ccc([N+](=O)[O-])cc1C(=O)Nc1ccccc1F,?,?,-2.5%,i,28.3%,.,.,.,.,.,.,.
Cc1ccc(C)c2[nH]c(=O)c(CCNC(=O)c3cc4ccccc4o3)cc12,?,i,-1.8%,i,-1.4%,.,.,.,.,.,.,.
COc1ccc(CNC(=O)C2(CC3CC(c4ccccc4)=NO3)CCN(C(=O)C3CCCC3)CC2)cc1 (configuration not stated),-28.6%,i,-2.9%,i,-8.3%,.,.,.,.,.,.,.
CCOCCOC(=O)c1[nH]c2c(c1C)C(=O)CC(c1cc(OC)c(OC)c(OC)c1)C2 (configuration not stated),4.11µM*,i,3.3%,?,-21.6%,.,9.96µM*,6.28µM*,-5.2%,?,?,.
O=C(Nc1ccc(NC(=O)c2cccs2)cc1)c1ccc(Br)cc1,.,i,.,i,.,.,.,.,.,.,.,.
O=c1[nH]c(CSc2ncccn2)nc2c1cnn2-c1ccccc1,-21.9%,?,-0.4%,i,4.7%,.,.,.,.,.,.,.
CCCCSc1nc2ccc(Nc3nc(N4CCOCC4)nc(N4CCOCC4)n3)cc2s1,16.4µM*,i,1.1%,?,?,4.9%,12.6µM*,?,?,-0.1%,-9.9%,-6.3%
C=CCNc1nc2c(c(=O)n(C)c(=O)n2C)n1CC,0.1%,i,0.5%,i,-3.8%,.,.,.,.,.,.,.
CC1CCc2nc(-c3cc4ccc(O)cc4oc3=O)sc2C1 (configuration not stated),.,i,.,?,.,52.8%,.,.,.,.,-1.0%,0.184µM*
CN1/C(=C\C(=O)C[n+]2ccc3ccccc3c2)C(C)(C)c2ccccc21,1.16µM*,i,?,?,?,.,?,1.99µM*,-6.2%,2.81µM*,?,.
O=C(c1ccco1)N1CCN(Cc2nnc(-c3cccc(Br)c3)o2)CC1,-27.6%,i,-19.0%,i,0.2%,.,.,.,.,.,.,.
Cn1c2ccccc2c(=O)c2cc(NCCCN3CCOCC3)ccc21,?,i,7.5%,i,?,.,.,.,.,.,-4.0%,.
COc1ccc(-n2c(C)c([N+](=O)[O-])c3ccc(O)c(CN(C)C)c32)cc1,0.92µM*,i,?,i,?,?,1.41µM*,2.5µM*,-2.4%,6.5%,?,6.1%
N#Cc1cc(O)c(-n2nnc3ccccc32)cc1C#N,-0.2%,i,-12.4%,i,15.8%,.,.,.,.,.,.,.
Cc1nn2cnnc2c(C)c1Cc1c(F)cccc1Cl,14.7%,i,-12.3%,i,14.3%,.,.,.,.,.,.,.
COc1cc(/C=C(\C#N)C(=O)Nc2cccc(C(=O)O)c2)ccc1OCc1ccc(Cl)cc1,?,i,9.3%,i,0.8%,51.3%,.,.,.,.,11.0%,16.4µM*
Cc1cccc(-n2c(SCC(=O)NCC3CCCO3)nc3ccccc3c2=O)c1C (configuration not stated),-11.5%,i,10.7%,i,-1.4%,.,.,.,.,.,.,.
Cn1c(/C(C#N)=C(\O)c2cc(Cl)sc2Cl)nc2ccccc21,4.5%,i,-14.5%,i,13.1%,.,.,.,.,.,.,.
COc1ccc(CNc2ncnc3sccc23)cc1,1.83µM*,?,-2.4%,?,-0.2%,.,?,2.81µM*,-0.3%,2.81µM*,?,.
CC(=O)n1cc([C@@H]2C=C(C(=O)N3CCN(Cc4ccc5c(c4)OCO5)CC3)O[C@H](OCCCCO)C2)c2ccccc21,18.3µM*,i,0.7%,i,?,-8.5%,?,7.7%,-5.5%,-15.8%,?,-16.3%
Cc1ccc(-n2nc3c(=O)n(CC(=O)NCCc4ccccc4C)nc(C)c3c2C)cc1,3.66µM*,i,4.9%,?,11.3%,.,?,9.96µM*,-13.4%,9.96µM*,?,.
CC(=O)Nc1ccc(NC(=O)C(C)OC(=O)c2ccc(S(=O)(=O)N3CCCCCC3)cc2)cc1 (configuration not stated),17.4%,?,?,?,14.6µM*,.,.,.,.,.,.,.
O=C1C=C(c2ccc(Cl)nc2)C[C@@H](c2ccc3c(c2)OCO3)C1,?,i,-20.2%,i,?,.,.,.,.,.,.,.
COc1ccc(-c2cc(C(F)(F)F)n3ncc(C(=O)NCC4CCCO4)c3n2)cc1OC (configuration not stated),0.581µM*,i,-2.1%,i,?,9.8%,0.889µM*,13.2%,?,-3.1%,-3.5%,1.8%
Cc1cccc(NC(=O)Nc2ccc(Oc3c(F)c(F)c(F)c(F)c3F)cc2)c1,3.5%,i,-2.4%,i,0.0%,.,.,.,.,.,.,.
CC(=O)N1CCN(C(=O)COC(=O)COc2c(C)cc(C)cc2C)CC1,19.0%,i,-5.5%,i,-6.6%,.,.,.,.,.,.,.
